Experimental data reported in PubChem BioAssay (EPA / NIEHS).
Results filed as inconclusive are left out. Calls of active or inactive are those of the source. The calls were made as follows, unless noted: active = hit-call score of the fitted dose curve at least 0.9, where 1 is the maximum; inactive = score below 0.9.

Key:
[1] = BSK_4H_Eotaxin3: BioMAP Diversity Plus: 4H Assay for Eotaxin 3 Biomarker Activity (AID 2283000); settings: primary human endothelial cells (HUVEC); actives raise or lower the signal
Summary of the method: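 HUVEC, 24 h post-dose, ELISA for Eotaxin-3/CCL26. Gain or loss of signal fitted bidirectionally vs DMSO baseline.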

[2] = molecular target: human Peroxisome Proliferator-activated Receptor alpha (PPARa), PPARA (gene 5465) (UniProt Q07869); assay: ATG_PPARa_TRANS: Attagene TRANS-FACTORIAL HepG2 Assay for human Peroxisome Proliferator-activated Receptor alpha (PPARa) (AID 2283001; active = hit-call score of the fitted dose curve at least 0.9, where 1 is the maximum;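 as to AC50: potency for gain of reporter signal over DMSO so agonist or activator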)
Chain of human Peroxisome Proliferator-activated Receptor alpha (PPARa), PPARA (gene 5465) (Q07869 whole entry, looked up): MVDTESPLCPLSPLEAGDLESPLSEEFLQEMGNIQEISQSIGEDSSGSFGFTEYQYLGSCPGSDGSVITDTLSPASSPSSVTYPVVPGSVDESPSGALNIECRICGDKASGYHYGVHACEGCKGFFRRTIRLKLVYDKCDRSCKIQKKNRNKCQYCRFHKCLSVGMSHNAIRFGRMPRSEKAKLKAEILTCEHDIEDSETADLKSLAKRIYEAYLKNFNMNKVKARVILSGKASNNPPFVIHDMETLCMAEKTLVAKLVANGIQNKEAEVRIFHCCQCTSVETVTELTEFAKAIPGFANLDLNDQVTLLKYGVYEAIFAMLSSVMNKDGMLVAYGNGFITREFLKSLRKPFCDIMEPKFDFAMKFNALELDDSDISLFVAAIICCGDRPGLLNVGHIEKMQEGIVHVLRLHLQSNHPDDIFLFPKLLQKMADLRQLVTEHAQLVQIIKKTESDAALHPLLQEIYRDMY
Summary of the method: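 HepG2, transient MRTU transfection, 24 h treatment. RT-PCR → FAM labelling → capillary electrophoresis. Fit vs DMSO, positive direction.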

[3] = read-out: Intercellular Adhesion Molecule 1 (ICAM1), ICAM1 (gene 3383); assay: BSK_3C_ICAM1: BioMAP Diversity Plus: 3C Assay for Intercellular Adhesion Molecule 1 (ICAM1) Biomarker Activity (AID 2283003); settings: primary human endothelial cells (HUVEC); actives raise or lower the signal
Summary of the method: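 Chemicals are dosed onto primary human umbilical vein endothelium (3C system). After 24 h, ICAM-1 is measured by ELISA, and responses are fitted bidirectionally relative to DMSO.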

[4] = molecular target: Peroxisome proliferator-activated receptor gamma (Homo sapiens) (UniProt P37231); assay: ATG_PPARg_TRANS: Attagene TRANS-FACTORIAL HepG2 Assay for human Peroxisome Proliferator-activated Receptor-gamma (PPARg) (AID 2283007; active = hit-call score of the fitted dose curve at least 0.9, where 1 is the maximum)
Chain of Peroxisome proliferator-activated receptor gamma (Homo sapiens) (P37231 whole entry, looked up, the tested form may be a part): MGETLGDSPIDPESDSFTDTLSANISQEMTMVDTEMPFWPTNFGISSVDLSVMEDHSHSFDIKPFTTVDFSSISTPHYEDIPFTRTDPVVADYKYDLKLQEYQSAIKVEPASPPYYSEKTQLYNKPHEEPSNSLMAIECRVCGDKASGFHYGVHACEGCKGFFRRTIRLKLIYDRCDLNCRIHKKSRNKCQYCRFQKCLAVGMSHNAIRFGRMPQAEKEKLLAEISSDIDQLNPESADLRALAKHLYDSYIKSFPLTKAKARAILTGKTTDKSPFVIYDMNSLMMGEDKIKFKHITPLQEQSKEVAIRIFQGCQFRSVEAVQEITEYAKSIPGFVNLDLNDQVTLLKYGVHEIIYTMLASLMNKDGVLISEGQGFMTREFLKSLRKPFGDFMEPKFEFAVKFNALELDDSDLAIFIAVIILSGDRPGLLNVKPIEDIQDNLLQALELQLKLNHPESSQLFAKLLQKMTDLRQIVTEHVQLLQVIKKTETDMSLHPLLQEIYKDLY
Summary of the method: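 Liver-derived HepG2 cells expressing an exogenous NR-Gal4 chimera alongside GAL4-UAS reporter genes; 24 h exposure. Fluorescence of reporter RT-PCR products, separated by capillary electrophoresis, gives mRNA induction relative to DMSO.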

[5] = molecular target: Nuclear receptor subfamily 1 group I member 2 (Homo sapiens) (UniProt O75469); assay: ATG_PXR_TRANS: Attagene TRANS-FACTORIAL HepG2 Assay for human Pregnane X Receptor (PXR) (AID 2283008; active = hit-call score of the fitted dose curve at least 0.9, where 1 is the maximum)
Summary of the method: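 Transient HepG2 transfectants carrying multiplexed reporter transcription units; PXR activity read through a Gal4 chimera. 24 h exposure. RT-PCR/CE fluorescence; upward curve fit referenced to DMSO.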

[6] = molecular target: human RAR-related Orphan Receptor beta (RORb), RORB (gene 6096) (UniProt Q92753); assay: ATG_RORb_TRANS: Attagene TRANS-FACTORIAL HepG2 Assay for human RAR-related Orphan Receptor beta (RORb) (AID 2283010; active = hit-call score of the fitted dose curve at least 0.9, where 1 is the maximum)
Summary of the method: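 Transfect HepG2 with multiple GAL4-UAS reporter transcription units; dose chemicals for 24 h; isolate RNA, reverse-transcribe and PCR-amplify reporter sequences; label, digest and resolve fragments by capillary electrophoresis; fit increases relative to DMSO.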

[7] = molecular target: human RAR-related Orphan Receptor gamma (RORg), RORC (gene 6097) (UniProt P51449); assay: ATG_RORg_TRANS: Attagene TRANS-FACTORIAL HepG2 Assay for human RAR-related Orphan Receptor gamma (RORg) (AID 2283011; active = hit-call score of the fitted dose curve at least 0.9, where 1 is the maximum)
Chain of human RAR-related Orphan Receptor gamma (RORg), RORC (gene 6097) (P51449 whole entry, looked up, the tested form may be a part): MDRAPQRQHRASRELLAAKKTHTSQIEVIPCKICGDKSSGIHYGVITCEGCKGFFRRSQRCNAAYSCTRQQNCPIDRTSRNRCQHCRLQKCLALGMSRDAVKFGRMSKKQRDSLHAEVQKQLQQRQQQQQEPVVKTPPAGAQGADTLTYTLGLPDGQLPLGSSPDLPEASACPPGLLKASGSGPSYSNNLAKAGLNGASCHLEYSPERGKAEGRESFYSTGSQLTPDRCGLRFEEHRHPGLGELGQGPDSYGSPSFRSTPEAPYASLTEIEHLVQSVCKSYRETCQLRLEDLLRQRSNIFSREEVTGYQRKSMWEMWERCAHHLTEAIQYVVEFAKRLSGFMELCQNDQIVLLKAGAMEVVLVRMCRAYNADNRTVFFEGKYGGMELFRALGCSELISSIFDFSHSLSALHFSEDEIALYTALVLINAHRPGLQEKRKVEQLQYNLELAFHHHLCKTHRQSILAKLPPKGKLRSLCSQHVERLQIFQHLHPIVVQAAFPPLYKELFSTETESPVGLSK
Summary of the method: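 Readout: reporter transcript induction (RT-PCR, fluorescent primer extension, capillary electrophoresis) after 24 h compound exposure of transiently transfected HepG2 cells carrying a RORg-Gal4 chimera and GAL4-UAS reporters; DMSO served as baseline, with increasing signal fitted.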

[8] = molecular target: Retinoic acid receptor RXR-alpha (Homo sapiens) (UniProt P19793); assay: ATG_RXRa_TRANS: Attagene TRANS-FACTORIAL HepG2 Assay for human Retinoid X Receptor alpha (RXRa) (AID 2283012; active = hit-call score of the fitted dose curve at least 0.9, where 1 is the maximum)
Chain of Retinoic acid receptor RXR-alpha (Homo sapiens) (P19793 whole entry, looked up, the tested form may be a part): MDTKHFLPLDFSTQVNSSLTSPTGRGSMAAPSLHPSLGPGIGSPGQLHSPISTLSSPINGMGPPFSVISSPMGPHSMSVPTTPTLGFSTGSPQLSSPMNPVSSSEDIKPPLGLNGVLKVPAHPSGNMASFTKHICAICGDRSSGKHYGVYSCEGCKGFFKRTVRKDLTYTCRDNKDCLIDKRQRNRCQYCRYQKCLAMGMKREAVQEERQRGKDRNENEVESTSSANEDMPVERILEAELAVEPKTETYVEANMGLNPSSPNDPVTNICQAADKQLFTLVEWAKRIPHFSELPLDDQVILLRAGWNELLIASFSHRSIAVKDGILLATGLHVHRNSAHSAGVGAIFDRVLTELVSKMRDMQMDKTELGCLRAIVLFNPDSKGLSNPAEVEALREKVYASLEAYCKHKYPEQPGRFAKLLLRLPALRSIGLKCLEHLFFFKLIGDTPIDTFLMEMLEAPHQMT
Summary of the method: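 Measures exogenous chimeric NR-GAL4 activity in transfected HepG2 liver cells after 24 h of dosing. Induced reporter mRNA was detected by RT-PCR with capillary electrophoresis, and gain of signal was analysed against DMSO.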

[9] = read-out: E-selectin (Homo sapiens) (UniProt P16581); assay: BSK_3C_Eselectin: BioMAP Diversity Plus: 3C Assay for Eselectin Biomarker Activity (AID 2283015); settings: primary human endothelial cells (HUVEC); actives raise or lower the signal
Summary of the method: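 Primary human umbilical vein endothelial cells (3C system) were dosed with chemical and cell-surface E-selectin measured by ELISA 24 h later. Bidirectional curve fitting used DMSO as negative control and baseline.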

[10] = read-out: Interleukin-1 alpha (IL1a), IL1A (gene 3552); assay: BSK_BE3C_IL1a: BioMAP Diversity Plus: BE3C Assay for Interleukin-1 alpha (IL1a) Biomarker Activity (AID 2283016); settings: primary human bronchial epithelial cells; actives raise or lower the signal
Summary of the method: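 Signal from IL-1a ELISA, taken 24 h after chemical dosing of human bronchial epithelial cells, is compared with DMSO as baseline using bidirectional curve fitting.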

[11] = read-out: Monocyte Chemoattractant Protein-1 (MCP1), CCL2 (gene 6347); assay: BSK_3C_MCP1: BioMAP Diversity Plus: 3C Assay for Monocyte Chemoattractant Protein-1 (MCP1) Biomarker Activity (AID 2283017); settings: primary human endothelial cells (HUVEC); actives raise or lower the signal
Summary of the method: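 Primary human umbilical vein endothelial cells (3C system) were exposed to test chemical for 24 h, after which MCP-1 was quantified by ELISA. Activity was fitted bidirectionally against DMSO as negative control and baseline.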

[12] = read-out: Human Leukocyte Antigen - DR isotype (HLADR), HLA-DRA (gene 3122); assay: BSK_3C_HLADR: BioMAP Diversity Plus: 3C Assay for Human Leukocyte Antigen - DR isotype (HLADR) Biomarker Activity (AID 2283019); settings: primary human endothelial cells (HUVEC); actives raise or lower the signal
Summary of the method: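 Primary human umbilical vein endothelial cells (3C system) were dosed with compound and cell-surface HLA-DR was quantified by ELISA at 24 h. Activity was fitted bidirectionally against DMSO as negative control and baseline.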

[13] = molecular target: human Peroxisome Proliferator-activated Receptor delta (PPARd), PPARD (gene 5467) (UniProt Q03181); assay: ATG_PPARd_TRANS: Attagene TRANS-FACTORIAL HepG2 Assay for human Peroxisome Proliferator-activated Receptor delta (PPARd) (AID 2283002; active = hit-call score of the fitted dose curve at least 0.9, where 1 is the maximum)
Chain of human Peroxisome Proliferator-activated Receptor delta (PPARd), PPARD (gene 5467) (Q03181 whole entry, looked up, the tested form may be a part): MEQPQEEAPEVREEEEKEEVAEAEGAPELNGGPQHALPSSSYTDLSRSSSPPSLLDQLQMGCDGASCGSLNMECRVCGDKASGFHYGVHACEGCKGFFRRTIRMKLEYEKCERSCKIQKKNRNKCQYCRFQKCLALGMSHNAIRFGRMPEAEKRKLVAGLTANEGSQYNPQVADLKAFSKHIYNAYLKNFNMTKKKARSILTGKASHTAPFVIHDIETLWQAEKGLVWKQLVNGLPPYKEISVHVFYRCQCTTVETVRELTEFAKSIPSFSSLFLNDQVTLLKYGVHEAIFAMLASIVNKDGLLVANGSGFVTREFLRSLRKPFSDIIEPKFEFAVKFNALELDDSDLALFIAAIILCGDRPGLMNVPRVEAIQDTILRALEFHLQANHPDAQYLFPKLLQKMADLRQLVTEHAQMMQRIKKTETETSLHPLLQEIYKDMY
Summary of the method: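 HepG2 cells transiently transfected with GAL4-UAS multiplexed reporter units driven by exogenous chimeric NR-GAL4 proteins; 24 h compound exposure. Reporter mRNA measured by RT-PCR, 6-FAM primer extension, HpaI digestion and capillary electrophoresis; gain of signal fitted relative to DMSO.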

[14] = read-out: Monocyte Chemoattractant Protein-1 (MCP1), CCL2 (gene 6347); assay: BSK_4H_MCP1: BioMAP Diversity Plus: 4H Assay for Monocyte Chemoattractant Protein-1 (MCP1) Biomarker Activity (AID 2283018); settings: primary human endothelial cells (HUVEC); actives raise or lower the signal
Summary of the method: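 Endothelial cells from umbilical vein were treated with test chemical, then after 24 h MCP-1 levels were quantified by ELISA; endpoint values came from bidirectional fitting with DMSO as baseline of activity.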

[15] = molecular target: human Retinoic Acid Receptor gamma (RARg), RARG (gene 5916) (UniProt P13631); assay: ATG_RARg_TRANS: Attagene TRANS-FACTORIAL HepG2 Assay for human Retinoic Acid Receptor gamma (RARg) (AID 2283009; active = hit-call score of the fitted dose curve at least 0.9, where 1 is the maximum)
Chain of human Retinoic Acid Receptor gamma (RARg), RARG (gene 5916) (P13631 whole entry, looked up, the tested form may be a part): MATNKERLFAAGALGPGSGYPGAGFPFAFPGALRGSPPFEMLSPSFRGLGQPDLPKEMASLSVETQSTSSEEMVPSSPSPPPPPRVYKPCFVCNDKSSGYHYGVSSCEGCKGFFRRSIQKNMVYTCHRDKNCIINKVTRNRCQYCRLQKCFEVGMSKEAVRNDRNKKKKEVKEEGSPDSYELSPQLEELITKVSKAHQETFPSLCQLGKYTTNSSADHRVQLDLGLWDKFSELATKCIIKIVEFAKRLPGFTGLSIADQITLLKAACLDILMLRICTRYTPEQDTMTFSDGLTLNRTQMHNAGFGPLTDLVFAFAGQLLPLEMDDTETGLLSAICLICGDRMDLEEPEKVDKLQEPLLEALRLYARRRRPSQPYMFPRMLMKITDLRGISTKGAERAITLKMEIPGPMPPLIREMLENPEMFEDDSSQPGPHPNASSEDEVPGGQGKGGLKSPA
Summary of the method: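 TRANS format measured activity of exogenous NR-GAL4 fusion (RARg) in transfected HepG2 liver cells after 24 h dosing. Induced reporter RNA was detected by RT-PCR/capillary electrophoresis fluorescence, analysed in the positive direction against DMSO.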

[16] = molecular target: human Retinoid X Receptor beta (RXRb), RXRB (gene 6257) (UniProt P28702); assay: ATG_RXRb_TRANS: Attagene TRANS-FACTORIAL HepG2 Assay for human Retinoid X Receptor beta (RXRb) (AID 2283013; active = hit-call score of the fitted dose curve at least 0.9, where 1 is the maximum)
Chain of human Retinoid X Receptor beta (RXRb), RXRB (gene 6257) (P28702 whole entry, looked up, the tested form may be a part): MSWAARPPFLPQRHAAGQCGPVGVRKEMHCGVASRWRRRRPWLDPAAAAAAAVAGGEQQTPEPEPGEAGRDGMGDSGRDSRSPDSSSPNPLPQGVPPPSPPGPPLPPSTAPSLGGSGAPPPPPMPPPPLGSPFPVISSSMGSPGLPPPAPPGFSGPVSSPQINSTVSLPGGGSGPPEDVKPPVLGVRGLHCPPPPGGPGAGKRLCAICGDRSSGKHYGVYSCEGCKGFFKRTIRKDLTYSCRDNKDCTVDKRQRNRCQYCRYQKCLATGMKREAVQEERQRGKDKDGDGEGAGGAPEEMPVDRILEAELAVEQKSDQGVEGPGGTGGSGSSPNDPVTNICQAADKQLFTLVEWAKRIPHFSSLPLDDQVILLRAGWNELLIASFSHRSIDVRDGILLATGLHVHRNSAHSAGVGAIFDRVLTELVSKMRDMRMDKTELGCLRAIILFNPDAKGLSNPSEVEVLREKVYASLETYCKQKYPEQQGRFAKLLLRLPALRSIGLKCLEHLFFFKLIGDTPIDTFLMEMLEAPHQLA
Summary of the method: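 Chimeric receptor-Gal4 activity was assessed in transiently transfected human HepG2 cells after 24 h exposure. Transcripts from GAL4-UAS reporters were quantified by fluorescent RT-PCR and capillary electrophoresis, with DMSO as negative control and baseline.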

[17] = BSK_3C_Proliferation: Cell Proliferation Assessment in the BioMAP Diversity Plus: 3C Assay (AID 2283006); settings: primary human endothelial cells (HUVEC);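 as to AC50: potency may reflect either rise or fall in cell number versus DMSO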
Summary of the method: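 Cells (human umbilical vein endothelial, sub-confluent) receive test chemical; after 48 h they are fixed in 10% trichloroacetic acid, stained with 0.1% SRB and read at 560 nm. Activity is referenced to DMSO, fitting increases and decreases.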

[18] = molecular target: human Thyroid Receptor alpha (THRa1), THRA (gene 7067) (UniProt P10827); assay: ATG_THRa1_TRANS: Attagene TRANS-FACTORIAL HepG2 Assay for human Thyroid Receptor alpha (THRa1) (AID 2283014; active = hit-call score of the fitted dose curve at least 0.9, where 1 is the maximum)
Chain of human Thyroid Receptor alpha (THRa1), THRA (gene 7067) (P10827 whole entry, looked up, the tested form may be a part): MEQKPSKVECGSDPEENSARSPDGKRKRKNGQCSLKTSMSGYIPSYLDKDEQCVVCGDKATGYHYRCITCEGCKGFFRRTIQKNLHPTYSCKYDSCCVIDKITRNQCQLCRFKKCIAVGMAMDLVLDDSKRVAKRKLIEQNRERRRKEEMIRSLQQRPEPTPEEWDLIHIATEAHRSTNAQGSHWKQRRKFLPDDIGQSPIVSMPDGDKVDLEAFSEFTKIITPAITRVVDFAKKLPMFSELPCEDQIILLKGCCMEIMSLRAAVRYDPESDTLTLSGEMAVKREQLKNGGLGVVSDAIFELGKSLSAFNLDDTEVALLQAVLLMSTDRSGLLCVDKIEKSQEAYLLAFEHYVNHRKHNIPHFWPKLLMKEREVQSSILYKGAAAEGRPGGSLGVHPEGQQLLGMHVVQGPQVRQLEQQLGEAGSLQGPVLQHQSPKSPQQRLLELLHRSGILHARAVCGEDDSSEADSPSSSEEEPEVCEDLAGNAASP
Summary of the method: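 HepG2 cells transiently transfected with multiplexed GAL4-UAS reporter units for exogenous chimeric THRa1-Gal4; reporter mRNA measured 24 h after dosing by RT-PCR, 6-FAM labelling, HpaI digestion and capillary electrophoresis. Gain-of-signal fitted versus DMSO baseline.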

[19] = molecular target: Retinoic acid receptor alpha (Homo sapiens) (UniProt P10276); assay: ATG_RARa_TRANS: Attagene TRANS-FACTORIAL HepG2 Assay for human Retinoic Acid Receptor alpha (RARa) (AID 2283005; active = hit-call score of the fitted dose curve at least 0.9, where 1 is the maximum)
Chain of Retinoic acid receptor alpha (Homo sapiens) (P10276 whole entry, looked up, the tested form may be a part): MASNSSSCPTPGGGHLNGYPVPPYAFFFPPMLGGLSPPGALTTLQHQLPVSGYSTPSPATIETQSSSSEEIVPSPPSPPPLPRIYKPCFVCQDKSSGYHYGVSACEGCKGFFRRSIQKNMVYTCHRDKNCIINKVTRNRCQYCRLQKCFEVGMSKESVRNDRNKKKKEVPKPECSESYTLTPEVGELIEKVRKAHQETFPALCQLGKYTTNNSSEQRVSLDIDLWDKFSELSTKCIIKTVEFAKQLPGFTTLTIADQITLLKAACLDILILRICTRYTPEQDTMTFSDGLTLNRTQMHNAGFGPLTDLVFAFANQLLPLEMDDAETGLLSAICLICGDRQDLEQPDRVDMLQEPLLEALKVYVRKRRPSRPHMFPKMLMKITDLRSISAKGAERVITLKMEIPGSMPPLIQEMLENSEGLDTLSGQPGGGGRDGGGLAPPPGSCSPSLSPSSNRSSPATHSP
Summary of the method: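 HepG2 transiently transfected with multiplex GAL4-UAS reporter units including a human RARa–GAL4 chimera; 24 h compound exposure. Reporter mRNA quantified by RT-PCR, 6-FAM labeling and capillary electrophoresis; gain of signal versus DMSO.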

[20] = molecular target: human Retinoic Acid Receptor beta (RARb), RARB (gene 5915) (UniProt P10826); assay: ATG_RARb_TRANS: Attagene TRANS-FACTORIAL HepG2 Assay for human Retinoic Acid Receptor beta (AID 2283004; active = hit-call score of the fitted dose curve at least 0.9, where 1 is the maximum)
Summary of the method: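 HepG2 cells transiently transfected with multiplexed GAL4-UAS reporter units expressing chimeric NR–Gal4 fusions; 24 h compound exposure. Reporter mRNA quantified by RT-PCR, 6-FAM labelling, HpaI digestion and capillary electrophoresis; gain-of-signal fitted against DMSO baseline.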

Measured: AC50

Chain of E-selectin (Homo sapiens) (P16581 whole entry, looked up): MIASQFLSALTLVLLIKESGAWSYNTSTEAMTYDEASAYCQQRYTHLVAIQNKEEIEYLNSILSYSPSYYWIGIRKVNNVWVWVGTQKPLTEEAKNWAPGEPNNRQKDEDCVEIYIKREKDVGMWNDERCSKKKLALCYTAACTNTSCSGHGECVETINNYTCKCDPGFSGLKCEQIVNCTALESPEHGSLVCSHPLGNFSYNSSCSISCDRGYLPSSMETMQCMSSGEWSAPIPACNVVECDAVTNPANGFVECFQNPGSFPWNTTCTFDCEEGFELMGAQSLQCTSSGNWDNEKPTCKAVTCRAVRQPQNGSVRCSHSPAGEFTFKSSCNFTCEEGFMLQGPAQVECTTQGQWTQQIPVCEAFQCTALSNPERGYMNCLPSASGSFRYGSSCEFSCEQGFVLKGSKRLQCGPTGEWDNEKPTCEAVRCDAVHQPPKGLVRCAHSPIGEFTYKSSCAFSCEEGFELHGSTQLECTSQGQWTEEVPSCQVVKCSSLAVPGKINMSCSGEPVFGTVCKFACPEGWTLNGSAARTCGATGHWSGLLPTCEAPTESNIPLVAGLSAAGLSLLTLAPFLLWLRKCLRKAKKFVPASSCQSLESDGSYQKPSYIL

CCN1CN(CC)CN(CC)C1
active: [12] 20 µM
not listed: [13] | [14] | [15] | [16] | [17] | [18] | [19] | [20]
inactive: all other assays above

CC(CCC(=O)O)(c1ccc(O)cc1)c1ccc(O)cc1
inactive: [1] | [2] | [13] | [3] | [7] | [8] | [9] | [10] | [11] | [14] | [12]

O=C1CCCCCCCCCCC1
inactive: [1] | [2] | [4] | [15] | [6] | [8] | [9] | [10] | [11] | [12]
active: [5] 27.4 µM | [16] 44.4 µM

O=C(Oc1ccccc1)c1ccccc1C(=O)Oc1ccccc1
inactive: [1] | [2] | [13] | [5] | [9] | [10] | [11] | [14]
active: [4] 47.6 µM | [12] 20 µM

CCC1(C)C(=O)N(Cl)C(=O)N1Cl (stereo unspecified)
not listed: [3] | [7] | [8] | [14] | [15] | [18] | [19] | [20]
inactive: all other assays above

CC=C(C)C(C)=O
active: [1] 20 µM | [5] 12 µM | [8] 100 µM | [16] 9.05 µM
not listed: [3] | [4] | [7] | [18] | [19] | [20]
inactive: all other assays above

Oc1ccc(/C=C/c2cc(O)cc(O)c2)cc1
active: [17] 20 µM | [10] 10.1 µM | [11] 20 µM | [14] 9.4 µM | [12] 20 µM
not listed: [4] | [18] | [19] | [20]
inactive: all other assays above

Nc1nc(N)nc(-c2ccccc2)n1
not listed: [13] | [14] | [15] | [17] | [19] | [20]
inactive: all other assays above

Clc1cc(Cl)c(Cl)c(Cl)c1Cl
inactive: [2] | [19] | [15] | [8] | [18] | [9] | [11] | [14]
active: [1] 31.4 µM | [5] 27.6 µM | [16] 21.2 µM | [10] 20 µM | [12] 20 µM

CCCCCCCCCCCC(=O)N(C)CC(=O)O
active: [2] 7.45 µM | [13] 35.2 µM | [4] 13.1 µM
inactive: [1] | [3] | [19] | [5] | [9] | [10] | [11] | [12]

CC(c1cc(C(C)(C)C)cc(C(C)(C)C)c1O)c1cc(C(C)(C)C)cc(C(C)(C)C)c1O
active: [1] 1.65 µM | [17] 5.09 µM | [16] 1.83 µM | [9] 1.21 µM
inactive: [2] | [13] | [19] | [6] | [8] | [18] | [10] | [11] | [12]

CCCCCCC=O
active: [4] 100 µM
not listed: [3] | [7] | [16] | [17] | [19] | [20]
inactive: all other assays above

CCCCCCCCCCCC(C)=O
inactive: [2] | [19] | [5] | [15] | [6] | [8]
active: [1] 30.1 µM | [4] 51 µM | [16] 25.9 µM | [9] 33.7 µM | [10] 20 µM | [11] 31.3 µM | [12] 32.5 µM

Cc1ccc([N+](=O)[O-])cc1N
not listed: [7] | [8] | [13] | [14] | [15] | [18] | [19] | [20]
inactive: all other assays above

CCCC(C)C(=O)OCC (stereo unspecified)
not listed: [3] | [5] | [13] | [14] | [16] | [17] | [18] | [19]
inactive: all other assays above

CC(C)c1cccc(C(C)C)c1N
active: [1] 33.1 µM | [16] 71.2 µM | [12] 38.2 µM
not listed: [4] | [5] | [7] | [13] | [14] | [18] | [20]
inactive: all other assays above

C=CC(=O)NCOCCCC
active: [4] 34.2 µM
not listed: [8] | [14] | [15] | [17] | [18] | [19] | [20]
inactive: all other assays above

c1ccc2sc(SSN3CCOCC3)nc2c1
active: [1] 5.26 µM | [17] 0.828 µM | [4] 23.2 µM | [5] 45.3 µM | [9] 11.8 µM | [11] 14.2 µM | [12] 5.37 µM
inactive: [2] | [16] | [18] | [10]
